Inconclusive results are not listed. A number with no mark means an inactive call. Calls follow the shape of the dose curve; as a rule, active = well fitted curve in the direction sought with a large enough effect; inconclusive = small, poorly fitted or top-dose-only effect, or another doubt; inactive = no such curve, though single readings can be large; an effect the other way counts as inactive or inconclusive. Peptide text beside a SMILES is read from it.
molecular target: Cellular tumor antigen p53 (Homo sapiens) (UniProt P04637); assay: Primary qHTS for small molecule compounds that upregulate eGFP-tagged delta133p53alpha (in N-terminal) cells. (AID 2060322); conditions: NCI-H358 eGFP-delta133p53alpha fluorescence, 24 h; activation: active compounds read high;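 also: 0% = DMSO vehicle and 100% = reference activator; nearly all actives have a fitted effect of over 75% in size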
Sequence (P04637 whole entry, looked up): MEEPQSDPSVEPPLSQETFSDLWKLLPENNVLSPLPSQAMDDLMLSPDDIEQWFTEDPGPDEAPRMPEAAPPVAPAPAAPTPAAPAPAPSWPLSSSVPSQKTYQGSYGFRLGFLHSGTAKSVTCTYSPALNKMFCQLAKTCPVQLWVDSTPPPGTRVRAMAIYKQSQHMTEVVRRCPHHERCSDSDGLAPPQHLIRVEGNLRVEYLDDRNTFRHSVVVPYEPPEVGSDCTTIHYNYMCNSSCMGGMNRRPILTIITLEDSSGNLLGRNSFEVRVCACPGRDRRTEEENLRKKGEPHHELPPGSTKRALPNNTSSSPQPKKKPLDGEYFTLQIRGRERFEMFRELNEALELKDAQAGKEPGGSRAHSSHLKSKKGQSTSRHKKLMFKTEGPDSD
Procedure, shortened: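 NCI-H358 cells pre-induced 24 h with 10 ng/ml doxycycline to express N-terminal eGFP-delta133p53alpha, then dosed 24 h at 37C without doxycycline; fixed, Hoechst-stained, GFP intensity by laser scanning cytometry, normalized to DMSO (0%) and 57.5 uM 5-azacytidine (100%).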

In order of falling activation:
1. C[C@@H]1CCO[C@H]2Cn3cc(C(=O)NCc4ccc(F)cc4F)c(=O)c(O)c3C(=O)N12  32.3%
2. CC1=CCC2C(C)(C)CCC[C@]2(C)[C@@]12CC[C@](C)(CC(=O)O)O2 (stereo not given in full)  27.5%
3. C/C(=C\CCC(C)C1CC(O)C2(C)C3CCC4C(C)(C)C(OC5OCC(O)C(O)C5O)CCC45CC35CC(O)C12C)C(=O)O (stereo not given)  17.6%
4. C=C[C@@]1(C)CCC2=C([C@H]1OC(C)=O)[C@H](OC(C)=O)CC1[C@](C)(C(=O)OC)CC[C@H](OC(C)=O)[C@]21C (stereo not given in full)  15.2%
5. Cn1c(=O)c(F)c(Nc2ccc(I)cc2F)c2c(=O)n(CC(O)CO)cnc21 (stereo not given)  14.3%
6. O=C1[C@H](O[C@@H]2O[C@H](CO)[C@@H](O)[C@H](O)[C@H]2O)Oc2ccccc2N1O  14.3%
7. CSCC[C@H](NC(=O)[C@H](CO)NC(=O)[C@H](CCC(=O)O)NC(C)=O)C(=O)N[C@H](C=O)CC(=O)O (Ac-ESMD-aldehyde)  12.3%
8. COc1ccc2nccc(C(=O)CC[C@@H]3CCN(CC#Cc4cc(F)cc(F)c4F)C[C@@H]3C(=O)O)c2c1  7.64%
9. C=C[C@](C)(O)CC[C@H]1C(C)=CC(=O)[C@H]2C(C)(C)CCC[C@]12C  3.57%
10. C=C1CC2[C@@]3(C)C=CC(=O)C(C)(C)C3=C(O)C(=O)[C@@]2(C)C2(C(=O)OC)C(=O)C(C)OC(=O)[C@@]12C (stereo not given in full)  -3.82%
11. CC(=O)O[C@@H]1C[C@@H](OC(C)=O)C(C)(C)/C=C/[C@H](C)[C@H](OC(C)=O)[C@@]2(O)C[C@H](C)[C@H](OC(=O)c3ccccc3)[C@@H]2/C=C/1C  -3.82%
12. CC(=O)CCC1=C(C)C(O[C@@H]2O[C@H](CO)[C@@H](O)[C@H](O)[C@H]2O)C(O)CC1(C)C (stereo not given in full)  -3.82%
13. CC1=C2C[C@@]3(C)[C@@H](CCC[C@@H]3C)C[C@@]2(O)OC1=O  -4.46%
14. CCNC(=O)[C@@H]1CCCN1C(=O)[C@H](CCCN=C(N)N)NC(=O)[C@H](CC(C)C)NC(=O)[C@@H](C)NC(=O)[C@H](Cc1ccc(O)cc1)NC(=O)[C@H](CO)NC(=O)[C@H](Cc1c[nH]c2ccccc12)NC(=O)[C@H](Cc1cnc[nH]1)NC(=O)[C@@H]1CCC(=O)N1  -6.33%
15. C=C1CCC[C@]2(C)CC[C@@H](C(=C)C(=O)O)[C@H](O)[C@@H]12  -7.63%
16. CCCC(=O)O[C@@H]1[C@@H]2[C@@H](OC(C)=O)[C@]3(C)C(=O)[C@H]4[C@@H](OC(C)=O)C(C)(C)C[C@H]4[C@]3(C)C(=O)[C@@]2(OC(C)=O)C[C@@H]1C  -10.7%
17. CC(=O)O[C@@H]1[C@H](O[C@@H]2O[C@@H](CO)[C@H](O)[C@H]2O)[C@@H](O[C@@H]2O[C@@H](C)[C@H](O[C@@H]3OC[C@@H](O)[C@H](O)[C@H]3O)[C@@H](O)[C@H]2O)[C@H](OC(=O)[C@]23CCC(C)(C)C[C@H]2C2=CCC4[C@@]5(C)CC[C@H](O[C@@H]6O[C@H](C(=O)O)[C@@H](O)[C@H](O)[C@H]6O[C@@H]6O[C@H](CO)[C@H](O)[C@H](O)[C@H]6O)[C@@](C)(C=O)C5CC[C@@]4(C)[C@]2(C)CC3)O[C@@H]1C (stereo not given in full)  -13.7%
18. CC1(CO)CCCC2(C)C1C(OC(=O)c1ccccc1)CC1C(=O)OCC12O (stereo not given)  -20.6%

molecular target: Aldehyde dehydrogenase, mitochondrial (Homo sapiens) (UniProt P05091); assay: qHTS for Inhibitors of the Aldehyde Dehydrogenase Family (ALDH2) Primary screen (AID 2061308); conditions: ALDH2 enzyme inhibition qHTS, 1536-well; series mostly up to 56 µM; activity change, negative = inhibition: at the top concentration;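 also: plate controls were vehicle for no effect and reference inhibitor for full effect; nearly all actives have a fitted effect of over 55% in size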

In order of rising “activity change, negative = inhibition” value:
1. CO[C@H]1/C=C/C=C/C=C/C[C@H](OC(=O)[C@@H](C)NC(=O)C2CCCCC2)[C@H](C)[C@@H](O)/C(C)=C/CCc2cc(O)cc(c2)NC(=O)C1  -14.5% [at 16.9 µM]
2. C/C(=C\CCC(C)C1CC(O)C2(C)C3CCC4C(C)(C)C(OC5OCC(O)C(O)C5O)CCC45CC35CC(O)C12C)C(=O)O (stereo not given)  -12.3% [at 16.9 µM]
3. CC(C)=CCC[C@](C)(O[C@@H]1O[C@H](CO[C@@H]2O[C@H](CO)[C@@H](O)[C@H](O)[C@H]2O)[C@@H](O)[C@H](O)[C@H]1O)C1CC[C@]2(C)[C@@H]1[C@H](O)CC1[C@@]3(C)CC[C@H](O[C@@H]4O[C@H](CO)[C@@H](O)[C@H](O)[C@H]4O[C@@H]4O[C@H](CO)[C@@H](O)[C@H](O)[C@H]4O)C(C)(C)[C@@H]3CC[C@]12C (stereo not given in full)  1.9% [at 16.9 µM]
4. CC(=O)O[C@@H]1C[C@@H](OC(C)=O)C(C)(C)/C=C/[C@H](C)[C@H](OC(C)=O)[C@@]2(O)C[C@H](C)[C@H](OC(=O)c3ccccc3)[C@@H]2/C=C/1C  3.6% [at 16.9 µM]
5. CC(=O)O[C@H]1CC(C)(C)CC2[C@@]13[C@H](O)C[C@]1(C)[C@@]2(CCC2[C@@]4(C)CC[C@H](O[C@@H]5OC[C@H](O[C@@H]6O[C@H](CO)[C@@H](O)[C@H](O)[C@H]6O[C@@H]6OC[C@@H](O)[C@H](O)[C@H]6O)[C@H](O)[C@H]5O[C@@H]5O[C@H](CO)[C@@H](O)[C@H](O)[C@H]5O)C(C)(C)C4CC[C@]21C)O[C@@H]3O (stereo not given in full)  5.4% [at 16.9 µM]
6. CC(=O)OC[C@]12[C@@H](OC(=O)c3ccoc3)C[C@@H]3[C@@H](OC(C)=O)[C@]1(OC3(C)C)[C@@](C)(O)C[C@H](OC(=O)c1ccoc1)[C@@H]2OC(=O)c1ccoc1  6.81% [at 16.9 µM]
7. CC1CCC2(OC1)OC1CC3C4CC=C5CC(O)CC(O[C@@H]6OC[C@@H](O)[C@H](O)[C@H]6O)C5(C)C4CCC3(C)C1(O)C2C (stereo not given in full)  11.1% [at 16.9 µM]

In order of falling “activity change, negative = inhibition” value:
1. CSCC1OC(n2cnc3c(=O)[nH]cnc32)C(O)C1O (stereo not given)  12.8%
2. CC1CC(O)C2(C)C(C(=O)O)=CCCC2C1(C)CCc1ccoc1 (stereo not given)  8.86%
3. Cc1nc2ccc(Oc3ccc(F)cc3)cc2c(=O)n1C[C@H]1CCCN(C(C)C)C1  6.06%
4. CC(=O)CCC1=C(C)C(O[C@@H]2O[C@H](CO)[C@@H](O)[C@H](O)[C@H]2O)C(O)CC1(C)C (stereo not given in full)  3.24%
5. C=C1CC/C=C(/C(=O)O)CCC2C1CC2(C)C (stereo not given)  1.26%
6. CC1CCCCN1S(=O)(=O)c1ccc(N2CCCC2=O)cc1 (stereo not given)  1.06%
7. C[N+]1(C)[C@@H]2CC[C@H]1CC(OC(=O)C(O)c1ccccc1)C2 (stereo not given in full)  0.786%
8. CO[C@H]1C[C@@H]2CC[C@@H](C)[C@@](O)(O2)C(=O)C(=O)N2CCCC[C@H]2C(=O)O[C@H]([C@H](C)C[C@H]2CC[C@@H](OP(C)(C)=O)[C@H](OC)C2)CC(=O)[C@H](C)/C=C(\C)[C@@H](O)[C@@H](OC)C(=O)[C@H](C)C[C@H](C)/C=C/C=C/C=C/1C  0.523%
9. OC(CN1CCN(c2cccc(Cl)c2)CC1)C(c1ccccc1)c1ccccc1 (stereo not given)  -3.52%
10. Cn1c(=O)c(F)c(Nc2ccc(I)cc2F)c2c(=O)n(CC(O)CO)cnc21 (stereo not given)  -4.06%
11. C=C[C@](C)(O)CC[C@H]1C(C)=CC(=O)[C@H]2C(C)(C)CCC[C@]12C  -4.27%
12. Clc1ccc(Nc2nc3ccccc3c3nc(C4CCCCC4)[nH]c23)cc1Cl  -4.83%
13. C[C@@H]1CCO[C@H]2Cn3cc(C(=O)NCc4ccc(F)cc4F)c(=O)c(O)c3C(=O)N12  -9.38%
14. CC(C)[C@@](O)(c1ccc2cc(OC(F)F)c(OC(F)F)cc2c1)c1cn[nH]n1  -18.7%
15. COc1ccc2nccc(C(=O)CC[C@@H]3CCN(CC#Cc4cc(F)cc(F)c4F)C[C@@H]3C(=O)O)c2c1  -24.7%
16. COc1ccc(C2(O)CCC(N3CC[C@@H](NC(=O)CNC(=O)c4cccc(C(F)(F)F)c4)C3)CC2)cn1 (stereo not given in full)  -26.9%

In order of falling “activity change, negative = inhibition” value:
1. CCNC(=O)[C@@H]1CCCN1C(=O)[C@H](CCCN=C(N)N)NC(=O)[C@H](CC(C)C)NC(=O)[C@@H](C)NC(=O)[C@H](Cc1ccc(O)cc1)NC(=O)[C@H](CO)NC(=O)[C@H](Cc1c[nH]c2ccccc12)NC(=O)[C@H](Cc1cnc[nH]1)NC(=O)[C@@H]1CCC(=O)N1  17.1% [at 28 µM]
2. C=C[C@@]1(C)CCC2=C([C@H]1OC(C)=O)[C@H](OC(C)=O)CC1[C@](C)(C(=O)OC)CC[C@H](OC(C)=O)[C@]21C (stereo not given in full)  15.2% [at 28 µM]
3. CCC(C)C(=O)O[C@@H]1[C@@H](O)[C@@H](O[C@H]2O[C@H](CO)[C@@H](O)[C@H](O)[C@H]2O)O[C@H](CO)[C@H]1O (stereo not given in full)  6.92% [at 28 µM]
4. C=C1[C@@H]2CC[C@@]3(C)[C@H](c4ccoc4)OC(=O)C[C@]13O[C@H]1CC(=O)C(C)(C)[C@H](CC(=O)OC)[C@]12C  1.31% [at 28 µM]
5. C=C1CC2[C@@]3(C)C=CC(=O)C(C)(C)C3=C(O)C(=O)[C@@]2(C)C2(C(=O)OC)C(=O)C(C)OC(=O)[C@@]12C (stereo not given in full)  -0.645% [at 28 µM]
6. CC(=O)OC1CC2(C)C(CCC(C)C23Cc2c(O)cc4c(c2O3)CNC4=O)C(C)(C)C1O (stereo not given)  -4.88% [at 28 µM]

In order of rising activity change, negative = inhibition:
1. CSCC[C@H](NC(=O)[C@H](CO)NC(=O)[C@H](CCC(=O)O)NC(C)=O)C(=O)N[C@H](C=O)CC(=O)O (Ac-ESMD-aldehyde)  -17.2% [at 11.2 µM]
2. C=CC(C)(O)CC/C=C(\C)C(=O)OCC1OC(OC2CCC3(C)C(CCC4(C)C3CC=C3C5CC(C)(C)C(O)CC5(C(=O)O)CCC34C)C2(C)C)C(O)C(OC2OC(CO)C(O)C(OC3OC(CO)C(O)C(OC4OC(COC5OC(CO)C(O)C(O)C5O)C(O)C(O)C4O)C3O)C2O)C1O (stereo not given)  1.9% [at 11.2 µM]
3. CC1OC(O[C@@H]2[C@@H](O)[C@H](OC(=O)[C@]34CCC(C)(C)C[C@H]3C3=CCC5[C@@]6(C)CC[C@H](O[C@@H]7O[C@H](C(=O)O)[C@@H](O)[C@H](O[C@@H]8OC[C@@H](O)[C@H](O)[C@H]8O)[C@H]7O[C@@H]7O[C@H](CO)[C@H](O)[C@H](O)[C@H]7O)[C@@](C)(C=O)C6CC[C@@]5(C)[C@]3(C)C[C@H]4O)O[C@H](C)[C@@H]2OC2OC(C)C(OC3OCC(O)C(O)C3O)C(O)C2O)C(O)C(O)C1O (stereo not given in full)  9.81% [at 11.2 µM]
